Results on ten compounds are retold here after publication PMC5540273 (PLoS ONE, 2017).

Holding throughout (settings): concentration: 1 μM, replicates: in singlicate; n = 1
The test system of assay [1] is MYO3B.
The test system of assay [2] is T1, NDR1.
T1 construct: gene STK38

In assay [3] the test system is NDR2.
Assay [4] has as its system NEK10.
Assay [5] has as its system NEK11.
For assay [6], the system named is NEK1.
Assay [7] deals with NEK2.
The subject of assay [8] is NEK3.
Assay [9] relates to NEK4.
Assay [10] deals with NEK5.
Assay [11] relates to NEK6.
For assay [12], the system named is NEK7.
For assay [13], the system named is NEK9.
For assay [14], the system named is T2, NIK.
T2 construct: gene MAP3K14

In assay [15] the test system is T3, NIM1.
T3 construct: gene MGC42105

Assay [16] concerns NLK.
Assay [17] relates to T4, OSR1.
T4 construct: gene OXSR1

In assay [18] the test system is PAK1.
The test system of assay [19] is PAK2.
Assay [20] deals with PAK3.
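Also: KINOMEscan kinase panel screen.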

Consider `Cc1ccc(NC(=O)c2ccnc(N3CCN(C)CC3)c2)cc1-c1ccc(C(=O)NCC2CC2)cc1` [GW775604], for which the “%Inh” value in assay [1] was 22%; in assay [2], 27%; in [3], 0%; in [4], 0%; in assay [5] it was 0%; in assay [6], 20%. Also, the “%Inh” value in assay [7] came out at 0%; in assay [8] it was 20%; in assay [9], 0%; in assay [10], 0%; in assay [11] it was 0%; in [12] it was 0%. In addition, the “%Inh” value is given as 0% in [13]; 4% in assay [14]; 0% in assay [15]; 0% in assay [16]; 0% in [17]; 9% in assay [18]. Further, the figures for the “%Inh” value in [19] and in assay [20] were 37% and 0%, respectively.
Consider `COc1ccc(COc2cc(-n3cnc4ccccc43)sc2C(N)=O)cc1` [GSK1024304], for which the “%Inh” value in [1] came to 0%; in [2], 6%; in assay [3], 0%; in [4], 19%; in [5] it was 0%; in assay [6], 0%. The “%Inh” value in assay [7] was 0%; in assay [8], 0%; in assay [9] it was 0%; in assay [10] it was 7%; in assay [11], 0%; in [12], 0%. For the same compound, the “%Inh” value in assay [13] is on record as 5%; in assay [14], 10%; in assay [15], 28%; in assay [16], 0%; in [17], 14%; in assay [18] it was 1%. Moreover, the “%Inh” value worked out at 4% in [19] and 1% in assay [20].
Consider `COc1cc(Nc2nccc(N3CCC(NC(=O)c4cccc(NC(C)=O)c4)C3)n2)cc(OC)c1OC` (centres unmarked) [GSK1379754], for which the “%Inh” value in assay [1] is listed as 0%; in assay [2] it was 19%; in assay [3] it was 0%; in assay [4], 20%; in assay [5], 0%; in [6] it was 48%. Moreover, the “%Inh” value in [7] stood at 7%; in assay [8] it was 54%; in assay [9], 24%; in assay [10], 100%; in assay [11] it was 37%; in assay [12], 68%. In addition, the “%Inh” value amounted to 49% in assay [13]; 23% in assay [14]; 5% in [15]; 0% in assay [16]; 6% in assay [17]; 20% in [18]. Further, the “%Inh” value in assay [19] is reported as 20%; in assay [20], 26%.
Consider `Cc1nnc(-c2ccc(C)c(-c3ccc(C(=O)Nc4ccc(NS(C)(=O)=O)cc4)cc3)c2)o1` [GW702865], for which the “%Inh” value in assay [1] worked out at 0%; in [2] it was 20%; in assay [3] it was 18%; in assay [4] it was 6%; in [5], 33%; in assay [6], 0%. In addition, the “%Inh” value is reported as 0% in [7]; 0% in assay [8]; 0% in [9]; 8% in [10]; 0% in [11]; 0% in assay [12]. Besides, the “%Inh” value worked out at 7% in assay [13]; 16% in [14]; 19% in [15]; 0% in [16]; 0% in assay [17]; 10% in assay [18]. Also, the “%Inh” value in [19] and in assay [20] was 0% in each case.
As for `CN(C1=C(c2ccccc2)C(=O)NC1=O)c1ccccc1` [SB-334860], the “%Inh” value is listed as 0% in assay [1]; 26% in assay [2]; 24% in assay [3]; 15% in assay [4]; 0% in assay [5]; 8% in assay [6]. Also, the “%Inh” value stood at 0% in assay [7]; 9% in assay [8]; 0% in assay [9]; 23% in assay [10]; 15% in assay [11]; 0% in assay [12]. Moreover, the “%Inh” value in assay [13] amounted to 17%; in assay [14] it was 0%; in assay [15], 34%; in assay [16], 35%; in assay [17] it was 4%; in [18], 0%. Also, the “%Inh” value in [19] and in [20] was 0% each time.
For `COc1cc2c(cc1OCCN1CCN(C)CC1)ncc1c3ccc(C#N)cc3[nH]c21`, the “%Inh” value in assay [1] amounted to 0%; in assay [2] it was 52%; in [3], 0%; in assay [4], 15%; in [5], 0%; in [6], 0%. Moreover, the “%Inh” value is reported as 48% in assay [7]; 33% in assay [8]; 0% in assay [9]; 0% in assay [10]; 7% in assay [11]; 0% in assay [12]. Also, the “%Inh” value was 0% in [13]; 76% in assay [14]; 64% in [15]; 0% in [16]; 0% in [17]; 24% in assay [18]. The results for the “%Inh” value in [19] and in assay [20] were 39% and 0%, respectively.
Turning to `O=C1Cc2cc(Nc3nc(NCc4cccc(S(=O)(=O)C(F)(F)F)c4)ncc3C(F)(F)F)ccc2N1`, the “%Inh” value in [1] worked out at 0%; in [2], 9%; in assay [3] it was 0%; in assay [4], 36%; in assay [5], 0%; in assay [6], 10%. Besides, the “%Inh” value turned out to be 9% in [7]; 12% in assay [8]; 5% in [9]; 14% in assay [10]; 14% in assay [11]; 0% in [12]. For the same compound, the “%Inh” value was determined as 0% in [13]; 4% in assay [14]; 26% in assay [15]; 4% in assay [16]; 4% in assay [17]; 0% in assay [18]. Besides, the “%Inh” value came to 0% in assay [19] and 1% in assay [20].
Turning to `Cc1nnc(-c2ccc3occ(-c4ccc(C(C)O)cc4)c3c2)o1` (centres unmarked), the “%Inh” value stood at 0% in assay [1]; 18% in assay [2]; 55% in assay [3]; 30% in assay [4]; 0% in assay [5]; 0% in assay [6]. Also, the “%Inh” value in [7] was determined as 0%; in assay [8], 3%; in assay [9], 0%; in assay [10], 0%; in [11] it was 4%; in assay [12] it was 0%. For the same compound, the “%Inh” value in assay [13] was 0%; in assay [14], 0%; in assay [15] it was 0%; in assay [16], 2%; in assay [17], 25%; in assay [18], 14%. The “%Inh” value in assay [19] came to 16%; in assay [20], 23%.
Turning to `Nc1nc(-c2ccc3c(N)n[nH]c3c2)cc(N2CCCC2)n1` [GSK2227430], the “%Inh” value in [1] is reported as 7%; in assay [2], 14%; in [3], 0%; in [4], 0%; in assay [5], 0%; in assay [6], 12%. Besides, the “%Inh” value amounted to 0% in assay [7]; 5% in assay [8]; 0% in [9]; 0% in assay [10]; 0% in assay [11]; 0% in assay [12]. Besides, the “%Inh” value is recorded as 6% in [13]; 0% in assay [14]; 0% in [15]; 0% in assay [16]; 7% in [17]; 13% in [18]. For the same compound, the “%Inh” value in assay [19] is given as 12%; in assay [20], 0%.
For the compound `CNc1ncnc2[nH]ncc12` [SKF-18355], the “%Inh” value in [1] came out at 34%; in [2], 46%; in assay [3], 23%; in assay [4], 16%; in [5] it was 0%; in assay [6], 0%. Besides, the “%Inh” value in [7] was 0%; in assay [8] it was 26%; in assay [9], 0%; in assay [10], 0%; in [11] it was 0%; in [12] it was 0%. Besides, the “%Inh” value was found to be 0% in [13]; 31% in assay [14]; 21% in assay [15]; 0% in assay [16]; 0% in assay [17]; 0% in assay [18]. Moreover, the “%Inh” value is reported as 43% in assay [19] and 0% in [20].
